The values below come from PubChem BioAssay (Tox21).

Where “and” joins values, the source holds several entries; their conditions need not be identical. Equal values may be shown once. Inconclusive results are not listed. A call without a number means that no potency is given here. More than one record can exist for a structure, and the calls need not agree. Calls of active or inactive are those of the source. Calls follow the shape of the dose curve; as a rule, active = well fitted activation curve with a large enough effect in the repeat runs; inconclusive = weak or mixed curves; inactive = flat fitted curve, though single readings scatter.
Potency is read from the fitted curve at half-maximal effect.

A short description of one experiment: A CellTox Green Cytotoxicity Assay to monitor cytotoxicity in HepG2 cells - 24 hour (AID 1224878). Also: nearly all actives have a fitted effect of over 45% in size. The following applies: CellTox Green fluorescence; series mostly up to 76.8 µM; cytotoxicity: at the top concentration. The procedure, abridged:
(§1)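 Using 1536-well format, dye-containing HepG2 suspension was seeded, allowed 5 h at 37 C/5% CO2, dosed by pintool with compounds, positive and negative controls, and imaged for fluorescence across 40 h.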
With `C/C=C/C(=O)O`, the Potency result was “inactive”.
As to `Cn1cnc([N+](=O)[O-])c1Sc1ncnc2nc[nH]c12`, the “cytotoxicity” value was -15.4% [at 35.3 µM] (inactive).
On to `Cc1cccc(N(C)C(=S)Oc2ccc3ccccc3c2)c1`, for which the Potency result was “inactive”.
In the case of `O=C=Nc1ccc(Cc2ccc(N=C=O)cc2)cc1`, the Potency entry is “inactive”.
Still for that read-out and setting: in the case of `O=CCc1ccccc1` it was “inactive”.
Take `CC(C(=O)O)c1cccc(C(=O)c2ccccc2)c1` (stereo not drawn): the Potency entry is “inactive”.
With `CC(=O)C1(C)CC2=C(CCCC2(C)C)CC1C` (stereo not drawn), the Potency result was “inactive”.
The same measure, in the same setting: as for `c1cc(N(CC2CO2)CC2CO2)ccc1OCC1CO1` (stereo not drawn), the entry is “inactive”; as for `Nc1ccccc1N`, 56.2 µM (active) and inactive; as for `CCOCCOCCO`, “inactive”.
For `CN(C)C(=N)N=C(N)N`, the Potency entry was “inactive”.
Turning to `COC(C)COC(C)COC(C)CO` (stereo not drawn), the Potency entry is “inactive”.
On the same count and under the same terms, in the case of `O=C1c2cccc(O)c2C(=O)c2c(O)cccc21` it was “inactive”; in that of `O=C(O)c1ccccc1Nc1cccc(C(F)(F)F)c1`, “inactive”.
Take `Cc1ccc2c(n1)Oc1ccc(C(C)C(=O)OCC(=O)N(C)C)cc1C2` (stereo not drawn): the Potency result was “inactive”.
As for `O=C(Nc1ccc(Cl)cc1)Nc1ccc(Cl)c(Cl)c1`, the Potency result is “inactive”.
As to `O=C(c1ccccc1)c1ccccc1O`, the “cytotoxicity” value was 6.52% (inactive).
As to `C#C[C@]1(O)CC[C@H]2[C@@H]3CCC4=Cc5oncc5C[C@]4(C)[C@H]3CC[C@@]21C`, the Potency result is “inactive”.
Take `CCCCc1oc2ccccc2c1C(=O)c1cc(I)c(OCCN(CC)CC)c(I)c1`: the Potency was 39.2 µM (active).
As for `CCCCC(CC)COC(=O)c1ccc(N(C)C)cc1` (stereo not drawn), the Potency entry is “inactive”.
The same measure, in the same setting: as for `C=CC(C)(CCC=C(C)C)OC(C)=O` (stereo not drawn), the entry is “inactive”; as for `COc1ccccc1/C=C/C=O`, “inactive”; as for `CC(=O)c1ccccn1`, “inactive”.
Regarding `CC(=O)Oc1ccccc1C(=O)Nc1ncc([N+](=O)[O-])s1`, the Potency entry is “inactive”.
Consider `CC(C)Oc1ccc2c(=O)c(-c3ccccc3)coc2c1`, for which the Potency entry was “inactive”.
With `Oc1ccc(O)cc1`, the Potency entry was “inactive”.
On to `OC[C@H]1O[C@@H]2O[C@H]3[C@H](O)[C@@H](O)[C@@H](O[C@H]4[C@H](O)[C@@H](O)[C@@H](O[C@H]5[C@H](O)[C@@H](O)[C@@H](O[C@H]6[C@H](O)[C@@H](O)[C@@H](O[C@H]7[C@H](O)[C@@H](O)[C@@H](O[C@H]8[C@H](O)[C@@H](O)[C@@H](O[C@H]1[C@H](O)[C@H]2O)O[C@@H]8CO)O[C@@H]7CO)O[C@@H]6CO)O[C@@H]5CO)O[C@@H]4CO)O[C@@H]3CO`, for which the Potency entry was “inactive”.
For the compound `CN(C)CCC=C1c2ccccc2CCc2ccccc21`, the Potency was 38.9 µM (active) and 23.9 µM (active).
Regarding `O=C(Nc1ccc([N+](=O)[O-])cc1Cl)c1cc(Cl)ccc1O`, the Potency was 5.49 µM (active) and the cytotoxicity was 38% [at 15.8 µM] (inactive).
For `Brc1cc(Oc2cc(Br)c(Br)c(Br)c2Br)c(Br)c(Br)c1Br`, the Potency result was “inactive”.
For the compound `CCC(C)c1ccccc1O` (stereo not drawn), the “cytotoxicity” value is 29.2% (inactive).
For `S=C(NC1CCCCC1)NC1CCCCC1`, the Potency entry was “inactive”.
Still for that read-out and setting: as for `CCCCOCCOCCO`, the entry is “inactive”; as for `O=C(COc1ccc(Cl)cc1)N1CCN(Cc2ccc3c(c2)OCO3)CC1`, “inactive”; as for `O=C(c1ccc(OCCN2CCCCC2)cc1)c1c(-c2ccc(O)cc2)sc2cc(O)ccc12`, 55 µM (active) and 54.9 µM (active).
As to `CC(C)OC(=O)C(C)(C)Oc1ccc(C(=O)c2ccc(Cl)cc2)cc1`, the Potency result is “inactive”.
In the case of `O=C(/C=C/C=C/c1ccc2c(c1)OCO2)N1CCCCC1`, the “cytotoxicity” value was 12.8% (inactive).

A short description of the next experiment: A CellTox Green Cytotoxicity Assay to monitor cytotoxicity in HepG2 cells - 40 hour (AID 1224879). Also: nearly all actives have a fitted effect of over 40% in size. The conditions noted are these: CellTox Green fluorescence; series mostly up to 76.8 µM; cytotoxicity increase: at the top concentration. An outline of the steps: as §1
Consider `C/C=C/C(=O)O`, for which the Potency entry was “inactive”.
For `Cn1cnc([N+](=O)[O-])c1Sc1ncnc2nc[nH]c12`, the Potency is 54.5 µM (active) and inactive.
Still for that read-out and setting: as for `Cc1cccc(N(C)C(=S)Oc2ccc3ccccc3c2)c1`, the entry is “inactive”.
Regarding `O=C=Nc1ccc(Cc2ccc(N=C=O)cc2)cc1`, the Potency result was “inactive”.
`O=CCc1ccccc1`: the “cytotoxicity increase” value was -7.98% (inactive).
For the compound `CC(C(=O)O)c1cccc(C(=O)c2ccccc2)c1` (stereo not drawn), the Potency result was “inactive”.
Same read-out and setting: as for `CC(=O)C1(C)CC2=C(CCCC2(C)C)CC1C` (stereo not drawn), the entry is “inactive”.
With `c1cc(N(CC2CO2)CC2CO2)ccc1OCC1CO1` (stereo not drawn), the “cytotoxicity increase” value is -1.66% (inactive).
On to `Nc1ccccc1N`, for which the Potency was 28.2 µM (active).
On the same count and under the same terms, as for `CCOCCOCCO`, the entry is “inactive”; as for `CN(C)C(=N)N=C(N)N`, “inactive”.
Same read-out and setting: in the case of `COC(C)COC(C)COC(C)CO` (stereo not drawn) it was “inactive”.
As for `O=C1c2cccc(O)c2C(=O)c2c(O)cccc21`, the Potency result is “inactive”.
With `O=C(O)c1ccccc1Nc1cccc(C(F)(F)F)c1`, the Potency result was “inactive”.
`Cc1ccc2c(n1)Oc1ccc(C(C)C(=O)OCC(=O)N(C)C)cc1C2` (stereo not drawn): the “cytotoxicity increase” value is -6.18% [at 35.3 µM] (inactive).
Still for that read-out and setting: as for `O=C(c1ccccc1)c1ccccc1O`, the figure is 1.97% (inactive).
Regarding `C#C[C@]1(O)CC[C@H]2[C@@H]3CCC4=Cc5oncc5C[C@]4(C)[C@H]3CC[C@@]21C`, the Potency result was “inactive”.
Turning to `CCCCc1oc2ccccc2c1C(=O)c1cc(I)c(OCCN(CC)CC)c(I)c1`, the Potency was 31.1 µM (active) and 26.8 µM (active).
On the same count and under the same terms, as for `CCCCC(CC)COC(=O)c1ccc(N(C)C)cc1` (stereo not drawn), the entry is “inactive”; as for `C=CC(C)(CCC=C(C)C)OC(C)=O` (stereo not drawn), “inactive”.
Still for that read-out and setting: as for `COc1ccccc1/C=C/C=O`, the entry is “inactive”.
On the same count and under the same terms, as for `CC(=O)c1ccccn1`, the entry is “inactive”.
In the case of `CC(=O)Oc1ccccc1C(=O)Nc1ncc([N+](=O)[O-])s1`, the Potency was 11.2 µM (active).
Consider `CC(C)Oc1ccc2c(=O)c(-c3ccccc3)coc2c1`, for which the Potency entry was “inactive”.
On the same count and under the same terms, as for `Oc1ccc(O)cc1`, the entry is “inactive”.
Same read-out and setting: as for `OC[C@H]1O[C@@H]2O[C@H]3[C@H](O)[C@@H](O)[C@@H](O[C@H]4[C@H](O)[C@@H](O)[C@@H](O[C@H]5[C@H](O)[C@@H](O)[C@@H](O[C@H]6[C@H](O)[C@@H](O)[C@@H](O[C@H]7[C@H](O)[C@@H](O)[C@@H](O[C@H]8[C@H](O)[C@@H](O)[C@@H](O[C@H]1[C@H](O)[C@H]2O)O[C@@H]8CO)O[C@@H]7CO)O[C@@H]6CO)O[C@@H]5CO)O[C@@H]4CO)O[C@@H]3CO`, the entry is “inactive”; as for `CN(C)CCC=C1c2ccccc2CCc2ccccc21`, 55 µM (active) and 43.6 µM (active) and 26.8 µM (active).
Still for that read-out and setting: in the case of `O=C(Nc1ccc([N+](=O)[O-])cc1Cl)c1cc(Cl)ccc1O` it was 4.9 µM (active) and 2.33 µM (active); in that of `Brc1cc(Oc2cc(Br)c(Br)c(Br)c2Br)c(Br)c(Br)c1Br`, “inactive”.
`CCC(C)c1ccccc1O` (stereo not drawn): the Potency was 48.6 µM (active).
On the same count and under the same terms, in the case of `S=C(NC1CCCCC1)NC1CCCCC1` it was “inactive”.
As to `CCCCOCCOCCO`, the Potency result was “inactive”.
Same read-out and setting: as for `O=C(COc1ccc(Cl)cc1)N1CCN(Cc2ccc3c(c2)OCO3)CC1`, the entry is “inactive”.
The same measure, in the same setting: as for `O=C(c1ccc(OCCN2CCCCC2)cc1)c1c(-c2ccc(O)cc2)sc2cc(O)ccc12`, the figure is 49 µM (active) and 26.8 µM (active).
For the compound `CC(C)OC(=O)C(C)(C)Oc1ccc(C(=O)c2ccc(Cl)cc2)cc1`, the “cytotoxicity increase” value was -8.7% [at 35.3 µM] (inactive).
